SMILES strings stand for the structures. Screen size: about 360,000 compounds; about 10,000 (2.8%) were called active. Another 4% or so got no clear call; they are omitted. Calls follow the shape of the dose curve; as a rule, active = well fitted inhibition curve with a large enough effect; inconclusive = small, poorly fitted or top-dose-only effect; inactive = flat fitted curve, though single readings scatter. Shown is part of a subset that was picked to be rich in actives.
% is scaled to controls: 0 for no effect and ±100 for the full control effect; potency is read from the fitted curve at half-maximal effect.

For this test, the target named is Serine/threonine-protein kinase PLK1 (Homo sapiens) (UniProt P53350). The test can be described thus: qHTS for Inhibitors of PLK1-PDB (polo-like kinase 1 - polo-box domain): Primary Screen. Also: nearly all actives have a fitted effect of over 65% in size. As to max response, negative = inhibition: series mostly up to about 57 µM. As to conditions: Plk1 PBD binding of FITC phosphopeptide, fluorescence polarization. In general terms: Quantitative high-throughput screening tests each substance at several concentrations.
Chain of Serine/threonine-protein kinase PLK1 (Homo sapiens) (P53350 whole entry, looked up, the tested form may be a part): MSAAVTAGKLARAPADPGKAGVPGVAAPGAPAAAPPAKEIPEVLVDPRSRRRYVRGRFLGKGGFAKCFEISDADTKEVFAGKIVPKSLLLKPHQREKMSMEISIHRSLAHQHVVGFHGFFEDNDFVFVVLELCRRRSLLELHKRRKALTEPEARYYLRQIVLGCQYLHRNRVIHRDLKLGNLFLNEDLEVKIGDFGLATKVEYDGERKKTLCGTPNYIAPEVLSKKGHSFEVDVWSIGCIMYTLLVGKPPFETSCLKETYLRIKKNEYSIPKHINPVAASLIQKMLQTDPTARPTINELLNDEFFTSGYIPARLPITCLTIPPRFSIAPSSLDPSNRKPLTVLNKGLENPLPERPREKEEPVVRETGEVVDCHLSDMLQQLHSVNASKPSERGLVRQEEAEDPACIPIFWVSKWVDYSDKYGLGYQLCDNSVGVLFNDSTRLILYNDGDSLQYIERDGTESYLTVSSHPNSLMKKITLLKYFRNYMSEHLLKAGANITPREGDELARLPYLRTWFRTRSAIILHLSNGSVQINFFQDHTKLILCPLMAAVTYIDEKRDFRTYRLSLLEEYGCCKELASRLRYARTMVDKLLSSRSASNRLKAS
Take `COc1cccc(NC(=O)Nc2ccc(F)cc2)c1`: the max response, negative = inhibition was -6.36% (inactive).

In the case of `O=C(O)C1CCCN1c1nc(Cl)ccc1[N+](=O)[O-]` (stereo not drawn), the max response, negative = inhibition is -5.29% (inactive).

For the compound `CCC(Oc1ccccc1)C(=O)NCc1cccnc1` (stereo not drawn), the Potency is 18.9 µM (active).

For the compound `N#CC1=C(N)Oc2[nH]c(=S)[nH]c(=O)c2C12C(=O)Nc1ccccc12` (stereo not drawn), the Potency is 2.67 µM (active).

Regarding `O=C(C1CC(=O)N(C2CCCCC2)C1)N1CCN(c2ccccc2)CC1` (stereo not drawn), the max response, negative = inhibition was -15.5% (inactive). In the case of `Cc1cc(NC(=O)CSc2nnc(-c3ccco3)n2N)no1`, the max response, negative = inhibition is -3.98% (inactive). `CCOc1cc(C=NNC(=O)CCCC(=O)NN=Cc2ccc(O)c(OCC)c2)ccc1O`: the max response, negative = inhibition is -0.399% (inactive). Consider `COc1ccc(S(=O)(=O)/N=C2\C=C(NS(=O)(=O)c3ccccc3)C(=O)c3ccccc32)cc1`, for which the Potency was 29.9 µM (active). `O=C(Nc1ccccc1)c1cc2ccccc2[nH]1`: the max response, negative = inhibition was 0% (inactive). Take `Nc1cc(=O)n(Cc2ccccc2)c(=O)n1Cc1ccccc1`: the max response, negative = inhibition was -11.9% (inactive). With `O=C(Cn1nc(CNc2ccc(Cl)cc2)[n+]2c1CCCCC2)c1ccc(Cl)cc1`, the Potency is 21.2 µM (active).

As to `CCCCCn1c(SCCC(C)C)nc2c1c(=O)[nH]c(=O)n2C`, the Potency is 23.8 µM (active).

With `COC(=O)C[C@H]1C[C@@H]2c3cc(NC(=O)Nc4ccccc4)ccc3O[C@@H]2[C@@H](CO)O1`, the max response, negative = inhibition was 0.628% (inactive). In the case of `CCOc1ccccc1N1CCN(C(=S)Nc2ccc(S(N)(=O)=O)cc2)CC1`, the max response, negative = inhibition was -0.318% (inactive).

On to `CC1(Oc2ccccc2-c2ccno2)CCN(Cc2ccc(-c3ccccc3)o2)C1` (stereo not drawn), for which the max response, negative = inhibition is -2.77% (inactive). The same measure, in the same setting: next, `Cc1c(NC(=O)CSc2nnnn2-c2ccc(C(=O)O)cc2)c(=O)n(-c2ccccc2)n1C`: -21.9% (inactive).

For the compound `CCCOc1ccc(Cn2c(O)cc(=O)[nH]c2=O)cc1`, the max response, negative = inhibition is -26.3% (inactive). In the case of `CCOC(=O)C1C(C)C(C(C)(C)C)N(S(=O)(=O)c2ccc(C)cc2)C1c1ccccc1` (stereo not drawn), the max response, negative = inhibition is -10.1% (inactive). In the case of `O=C(NC(=S)Nc1ccc(S(=O)(=O)N2CCOCC2)cc1)c1ccccc1[N+](=O)[O-]`, the Potency is 33.6 µM (active). In the case of `COCC(=O)N(C)C[C@H]1Oc2cc(Br)ccc2S(=O)(=O)N([C@H](C)CO)C[C@H]1C`, the max response, negative = inhibition is 4.87% (inactive).

For the compound `CCCCC[C@H](C)N1C[C@@H](COCc2ccccc2)Oc2cc(N3CC[C@@H](N(C)C)C3)ccc2S1(=O)=O`, the max response, negative = inhibition was 4.46% (inactive).

For `COc1cccc(NC(=O)C2(C)CCN2C(=O)CCC2CCCC2)c1` (stereo not drawn), the max response, negative = inhibition was 1.49% (inactive).

Consider `OCCN1CCN(c2ncnc3c2ncn3[C@H]2CN(Cc3ccco3)C[C@@H](CO)O2)CC1`, for which the max response, negative = inhibition was -11.1% (inactive). Turning to `O=C(COc1ccc(Br)cc1)OCC(=O)c1ccc[nH]1`, the max response, negative = inhibition was -8.67% (inactive). As for `COc1cc(C(O)c2nc(-c3cccc(C(=O)O)c3)cs2)ccc1F` (stereo not drawn), the max response, negative = inhibition was 2.95% (inactive). Take `COc1ccc(C2C(C#N)=C(/N=C/N3CCOCC3)OC3=C2C(=O)CC(C)(C)C3)cc1OC` (stereo not drawn): the max response, negative = inhibition was -6.22% (inactive). For `COc1ccc([C@H]2CC(=O)C=C(c3ccc(CO)cc3)C2)cc1`, the Potency was 23.8 µM (active). Take `CCOc1ccc(OCC)c(NC(=O)CCS(=O)(=O)c2ccc(C)cc2)c1`: the max response, negative = inhibition was -5.07% (inactive). Still for that read-out and setting: next, `CN(Cc1ccccc1)C(=O)CCNC(=O)Cn1cnc2ccccc2c1=O`: -6.79% (inactive); `CC1CCN(S(=O)(=O)c2ccc(S(=O)(=O)NCc3cccnc3)cc2)CC1`: -9.09% (inactive). On to `CCOC(=O)C1CCCN(C(=O)c2cc(-c3cccs3)oc2C)CC1` (stereo not drawn), for which the max response, negative = inhibition is -3.67% (inactive). As for `O=c1oc2cc(O)ccc2cc1-c1ccc(F)cc1`, the Potency is 3.36 µM (active).

Take `c1ccc(COc2nsnc2N2CCOCC2)cc1`: the Potency is 26.7 µM (active). For `CCCCCn1nnnc1-c1nc2cc3ccccc3cc2[nH]c1=O`, the max response, negative = inhibition is -6.28% (inactive). For `CC(=O)Nc1cccc(-c2ccnc3c2CC(C)(C(=O)NCc2ccccc2)O3)c1` (stereo not drawn), the max response, negative = inhibition is 0.623% (inactive). Still for that read-out and setting: the value for `COc1cc2nnn(-c3ccncc3)c2cc1OC` was -2.85% (inactive); that for `Cc1ccc(C(O)c2ncc(-c3ccccc3F)[nH]2)cc1F` (stereo not drawn) was -7.55% (inactive); that for `CC(O)c1nc2ccccc2n1Cc1ccc([N+](=O)[O-])cc1` (stereo not drawn) was -2.98% (inactive). For `CCCCc1c(-c2ccc(Cl)cc2)ncn1CCc1ccccc1OC`, the max response, negative = inhibition is 5.05% (inactive). Regarding `CCC(C)CN1C(=O)CN(S(C)(=O)=O)CC1(C)C(=O)Nc1ccc2c(c1)OCCO2` (stereo not drawn), the max response, negative = inhibition is -14.3% (inactive). Regarding `CC(C)c1cccc(C(C)C)c1Nc1cn[nH]c1`, the max response, negative = inhibition was 3.35% (inactive).

On to `COc1ccc2[nH]c(=S)cc(C)c2c1`, for which the Potency is 4.74 µM (active). As for `O=C(Nc1nc(-c2ccncc2)cs1)C1COc2ccccc2O1` (stereo not drawn), the Potency is 3.36 µM (active).

`O=C(N/N=C/c1ccc(Cl)cc1)c1nc2ccc([N+](=O)[O-])cc2c(=O)[nH]1`: the Potency is 18.9 µM (active).

With `CCN1C(=O)C(CC(=O)Nc2cc(C)ccc2C)SC1=Nc1ccc(S(N)(=O)=O)cc1` (stereo not drawn), the max response, negative = inhibition was -2.89% (inactive). For the compound `O=C(CSc1nc2[nH]ncc2c(=O)[nH]1)Nc1ccc(F)cc1`, the max response, negative = inhibition was -1.42% (inactive).

As for `C=CCC(NC(=O)Cc1ccccc1)C(=O)NCCC` (stereo not drawn), the max response, negative = inhibition was -11.6% (inactive). Same read-out and setting: the value for `COc1ccc(C(O)c2nc(-c3ccc(OC)nc3)cs2)cc1` (stereo not drawn) was 6.19% (inactive); that for `CCCCNC(=O)C1CCC(CNS(=O)(=O)c2ccc(NC(C)=O)cc2)CC1` (stereo not drawn) was -1.34% (inactive). As for `O=c1ccc2c(-c3ccccc3S(=O)(=O)O)c3ccc(O)c(O)c3oc-2c1O`, the Potency was 7.52 µM (active). Take `O=C(c1ccccc1F)N1CCN(S(=O)(=O)c2ccc(Br)cc2)CC1`: the max response, negative = inhibition is -0.788% (inactive). On the same count and under the same terms, the value for `CCc1c(N=O)c(-c2ccccc2)n(O)[n+]1[O-]` was -2.08% (inactive); that for `CN(CCO)C(=O)c1nc[nH]c1C(=O)N(C)Cc1ccccc1` was -6.79% (inactive); that for `COc1ccc(C)cc1NC(=O)NCc1ccccn1` was 3.53% (inactive). On the same count and under the same terms, the value for `C[C@@H]1CN([C@H](C)CO)S(=O)(=O)c2ccc(C#C[C@@H](C)O)cc2O[C@@H]1CN(C)Cc1ccc(-c2ccccc2)cc1` was -3.99% (inactive). In the case of `O=C(NCc1ccc(F)cc1)c1cc(C2CCCCN2C(=O)C2CCCCC2)on1` (stereo not drawn), the max response, negative = inhibition was 2.6% (inactive).

Take `CC(C)OC(=O)c1cc(NC(=O)C2C3CCC(O3)C2C(=O)O)cc(C(=O)OC(C)C)c1` (stereo not drawn): the max response, negative = inhibition was -3.95% (inactive). With `O=C(CCc1ccccc1)Nc1nn[nH]n1`, the Potency is 26.7 µM (active). Consider `CC(C)Sc1nnc([C@H](Cc2ccccc2)NC(=O)OC(C)(C)C)o1`, for which the Potency is 23.8 µM (active). Turning to `COc1ccc(CCCNC(=O)C2Cc3c(-c4cccc(C(N)=O)c4)ccnc3O2)cc1` (stereo not drawn), the max response, negative = inhibition is -3.93% (inactive).

As for `CC1(C)CN(Cc2cccnc2)C(=O)[C@H]1CC(=O)Nc1ccc(Br)cc1`, the max response, negative = inhibition is 2.66% (inactive). `CCOC(=O)[C@]12CCC=C1N(Cc1ccco1)C(=O)[C@H](CC(=O)NCc1cccc(C(F)(F)F)c1)C2`: the max response, negative = inhibition was -26% (inactive). As to `CN1CCN(c2ccc(NC(=O)c3ccc4c(c3)[nH]c(=O)n4Cc3ccc(F)cc3)cc2)CC1`, the max response, negative = inhibition was -2.57% (inactive). As to `O=C(COC(=O)/C=C/c1ccc(Cl)cc1)NC1CCS(=O)(=O)C1` (stereo not drawn), the max response, negative = inhibition is 3.25% (inactive). Still for that read-out and setting: next, `Cc1cc(NC(=O)CSC2=NS(=O)(=O)c3cc(Cl)ccc3N2)no1`: -2.92% (inactive).

As for `O=C(NNC(=S)Nc1ccc(Br)cc1Cl)c1ccco1`, the max response, negative = inhibition was -12.7% (inactive).

With `CCOC(=O)[C@]12CCC=C1N(CCC1=CCCCC1)C(=O)[C@H](CC(=O)NCc1ccc(C)o1)C2`, the max response, negative = inhibition is -24.8% (inactive). For `CN1CCN(c2ccc3c(c2)OC[C@H](Cc2ccccc2)NS3(=O)=O)CC1`, the max response, negative = inhibition was 0.181% (inactive). On the same count and under the same terms, the value for `OC(c1ccccc1)c1nc(-c2cnc3ccccc3c2)cs1` (stereo not drawn) was 1.51% (inactive); that for `CCN(CC)C(=O)C1=C(C)N(Cc2ccc(OC)cc2)C(=O)C(CC(=O)NCc2ccco2)C1` (stereo not drawn) was 5.53% (inactive). On to `Cc1ccc(/C=C2\CCn3c2nc2cc(C(=O)O)ccc2c3=O)c(C)c1`, for which the max response, negative = inhibition is -12.7% (inactive). Same read-out and setting: the value for `CN(C)c1nc(NN)nc(Nc2ccc(F)cc2)n1` was 4.54% (inactive). As for `O=C(COC(=O)c1ccc(S(=O)(=O)N2CCCCCC2)cc1)Nc1ccccc1C(F)(F)F`, the max response, negative = inhibition is -1.71% (inactive). `COC(=O)c1ccc2nc(-c3cccc(Br)c3)c(Cc3ccc(OC)cc3C)n2c1`: the max response, negative = inhibition was -4.35% (inactive). Same read-out and setting: the value for `COc1ccc(-c2cc(C(=O)N/N=C/c3cccnc3)c3ccccc3n2)c(OC)c1` was 1.56% (inactive).

Consider `COc1ccc(NC(=O)Cn2ncn3c(cc4ccccc43)c2=O)c(OC)c1OC`, for which the max response, negative = inhibition was -11.6% (inactive). For the compound `CC1(C(=O)NS(=O)(=O)c2cccc(F)c2)CCN1C(=O)c1cccc2ccccc12` (stereo not drawn), the max response, negative = inhibition was -0.565% (inactive). Regarding `CCCCn1c(SCC(=O)NCCc2ccc(OC)c(OC)c2)nc2c1c(=O)n(C)c(=O)n2C`, the max response, negative = inhibition is -1.04% (inactive). For `O=C1Nc2ccc(Br)cc2/C1=N/N=C/C1=C(N2CCOCC2)C(=C\c2ccccc2)/CC1`, the max response, negative = inhibition is -6.57% (inactive). Still for that read-out and setting: next, `Cc1c(C#N)c(NC(=O)c2ccccc2)n(Cc2ccccc2)c1C`: -4.49% (inactive); `COc1ccccc1-c1n[nH]nc1C1=CC(=O)CC(C)(C)C1`: -7.34% (inactive). Take `COc1ccc(-n2cc(-c3ccccc3)c3c(=S)nc[nH]c32)cc1`: the max response, negative = inhibition was -12.3% (inactive). Same read-out and setting: next, `CCOC(=O)C(=Cc1ccccc1)C(=O)c1ccccc1`: -10.7% (inactive).

These data come from PubChem BioAssay AID720504 (National Center for Advancing Translational Sciences (NCATS), 2013).
